KB-3-1 cytotox – KB-3-1 parental cell cytotoxicity. actives 1.4% (n = 400,000). Potency, µM (doses to about 46.1 µM), usual class: cytotoxic. KB-3-1 viability, CellTiter-Glo ATP luminescence, 72 h; note: nearly all actives have a fitted effect of over 60% in size
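Viability of parental KB-3-1 cells, measured by CellTiter-Glo luminescence, followed a 72 h incubation at 37 °C with pinned compounds in phenol-red-free DMEM containing 10% FBS.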
ELG1 repair inh – inhibitors of ELG1-dependent DNA repair in HEK293T cells | actives 2.3% (n = 330,000) | Potency, µM (titrated, usually from 46.1 µM), actives largely listed as inhibitors | HEK293T ELG1-luciferase reporter, luminescence, 16 h; DNA damage induced by 5-fluorouridine | AID 504467; note: nearly all actives have a fitted effect of over 55% in size
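DMSO vehicle served as the neutral condition. Each well held 2,000 cells given 5-fluorouridine plus compound; after 16 hr at 37 °C/5% CO2, ONE-Glo was added and luciferase measured 30 min later.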
KB-V1 cytotox – kills drug-selected multidrug resistant KB-V1 cells. KB-V1 MDR cells viability, CellTiter-Glo, 72 h. Potency, µM (titrated, usually from 46.1 µM), hits mostly cytotoxic. actives 3.4% (n = 400,000). AID 1347076; note: nearly all actives have a fitted effect of over 60% in size
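Cells of the MDR subline KB-V1 are plated, dosed with compound at multiple concentrations, and incubated 72 h at 37 degrees C; CellTiter-Glo is then added and luminescence read after 10 min.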
MCF10A rerep – induces DNA re-replication in MCF 10a normal breast cells. Potency, µM (series often up to 46.1 µM), usual class: activators. MCF 10A DNA re-replication, Hoechst nuclear intensity, 48 h. actives 2.9% (n = 350,000). AID 624296; note: nearly all actives have a fitted effect of over 50% in size
SW480 rereplic – induces DNA re-replication in SW480 colon adenocarcinoma cells; actives 1.8% (n = 340,000); SW480 DNA re-replication, Hoechst DNA content imaging, 48 h; Potency, µM (doses to about 46.1 µM), hits mostly activators; note: nearly all actives have a fitted effect of over 55% in size
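DNA re-replication was detected as more nuclei of elevated Hoechst intensity after 48 hr exposure to compound (23 nL pinned per well of 250 cells).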
Large screens that a line does not name were inactive; ! = a repeat was not active. Shown are actives, neighbours in structure and some others; about 8.2% of the full set was active somewhere. Calls come from the whole dose curve; as a rule, active = well fitted curve in the direction sought with a large enough effect; inconclusive = small, poorly fitted or top-dose-only effect, or another doubt; inactive = no such curve, though single readings can be large; an effect the other way counts as inactive or inconclusive.

NC(=O)Cn1c(=O)n(CCc2ccccc2)c(=O)c2c3c(sc21)CCCC3	KB-V1 cytotox 4.11µM, SW480 rereplic inconclusive
CC(C)(C)C1CCc2c(sc(NC(=O)c3ccncc3)c2C(N)=O)C1 (centres undefined)	ELG1 repair inh inconclusive, KB-V1 cytotox 11.6µM
CCC(C(=O)N1CCN(S(C)(=O)=O)CC1)c1ccccc1 (centres undefined)	none
COc1ccc2c(C)cc(SCc3c(C)noc3C)nc2c1	MCF10A rerep 11.6µM, SW480 rereplic inconclusive
COc1ccc(C#Cc2ccc3c(=O)c4ccccc4n(C)c3c2)cc1	MCF10A rerep inconclusive, SW480 rereplic inconclusive
CCN(CC)C(=O)CSc1nc2cc3c(cc2c(=O)n1Cc1ccc(OC)cc1)OCO3	none
COCc1nnc(NC(=O)C2CC(=O)N(C3CCCC3)C2)s1 (centres undefined)	none
CCOc1cc(-c2c(C)c(CC)nc(N)c2C#N)ccc1O	KB-3-1 cytotox inconclusive, KB-V1 cytotox 18µM, MCF10A rerep inconclusive
O=C(Cn1ncc(Cl)c(Cl)c1=O)N1CCN(Cc2ccccc2)CC1	KB-3-1 cytotox inconclusive, ELG1 repair inh inconclusive, MCF10A rerep 4.1µM
O=C(CCN1C(=O)/C(=C/c2cccs2)SC1=S)N1CCCCC1	KB-3-1 cytotox inconclusive, ELG1 repair inh inconclusive, KB-V1 cytotox inconclusive, MCF10A rerep inconclusive, SW480 rereplic 23µM
C=CCN(CC=C)C(=S)NC(=O)c1ccc(-c2ccccc2)cc1	KB-3-1 cytotox inconclusive, KB-V1 cytotox 5.8µM, MCF10A rerep inconclusive
C[C@H](CO)N1C[C@H](C)[C@@H](CN(C)C(=O)c2ccccn2)Oc2cc(Br)ccc2S1(=O)=O	none (no result: ELG1 repair inh, MCF10A rerep, SW480 rereplic)
Cc1cc(C)c2c(c1)/C(=c1/sc3n(c1=O)CN(c1ccccc1)CN=3)C(=O)N2	KB-3-1 cytotox inconclusive, ELG1 repair inh inconclusive, KB-V1 cytotox 16µM
CC(OC(=O)c1ccc2c(c1)OCO2)C(=O)NC1CCCCC1 (centres undefined)	KB-V1 cytotox inconclusive (no result: ELG1 repair inh, MCF10A rerep, SW480 rereplic)
COc1ccc2c(c1)CCc1c(C(=O)Nc3c(C)nn(Cc4ccccc4)c3C)noc1-2	ELG1 repair inh 13µM, KB-V1 cytotox inconclusive, MCF10A rerep inconclusive
COc1ccc(OC)c(NC(=O)CS(=O)(=O)c2ccccc2)c1	KB-V1 cytotox 18µM
O=C(N/N=C/c1ccccc1)C(=O)N/N=C/c1ccccc1	none
Cc1cccc(C(=O)N2CCC(=O)N(C(COCc3cccc(C(F)(F)F)c3)Cc3ccccc3)CC2)c1 (centres undefined)	ELG1 repair inh inconclusive, KB-V1 cytotox inconclusive, MCF10A rerep inconclusive, SW480 rereplic inconclusive
CN(C)S(=O)(=O)N1CCCC(C(=O)c2ccc(C(F)(F)F)cc2)C1 (centres undefined)	ELG1 repair inh inconclusive, KB-V1 cytotox 23µM
CCOC(=O)C1NC(=O)CC1c1ccccc1 (centres undefined)	ELG1 repair inh inconclusive
Cc1cc(C)c2cc(C#N)c(NCCNC(=O)c3ccccn3)nc2c1	none (no result: ELG1 repair inh, MCF10A rerep, SW480 rereplic)
COc1ccc2[nH]c3nc(SCC(=O)Nc4cccc(NC(C)=O)c4)nnc3c2c1	KB-V1 cytotox inconclusive, MCF10A rerep 21µM
Cc1ccc(-n2c(C)nc3c(cnn3-c3ccccc3)c2=O)cc1	KB-3-1 cytotox inconclusive, KB-V1 cytotox 16µM (no result: ELG1 repair inh, MCF10A rerep, SW480 rereplic)
CCC(=O)c1ccc(OCc2ccc(C(=O)c3ccccc3)cc2)cc1	KB-3-1 cytotox inconclusive, ELG1 repair inh inconclusive, KB-V1 cytotox 10µM
CCCCN1C(=O)C(=O)N(CC(=O)Nc2ccccc2C(=O)OCC)C1=O	KB-3-1 cytotox inconclusive
CCOC(=O)C1CCN(C(=O)Cn2cccc2C(=O)c2ccccc2)CC1	KB-V1 cytotox 20.6µM
CC(NC(=O)CC(c1ccccc1)c1cc(Cl)ccc1O)c1ccccc1 (centres undefined)	KB-3-1 cytotox inconclusive, KB-V1 cytotox 21µM, MCF10A rerep inconclusive
COc1ccc(Cl)cc1S(=O)(=O)N1CCN(C(=O)c2cc(OC)c(OC)c(OC)c2)CC1	none
O=C(COc1cccc(NC(=O)c2cccc([N+](=O)[O-])c2)c1)c1ccc(F)cc1	KB-3-1 cytotox inconclusive, ELG1 repair inh inconclusive, KB-V1 cytotox inconclusive, MCF10A rerep inconclusive
Cc1ccc(S(=O)(=O)NCCCNS(=O)(=O)c2ccccc2Br)cc1	none
CC(=O)Oc1ccc(C(=O)Nc2cc(C)ccc2NC(=O)COc2ccccc2)cc1	KB-V1 cytotox 16µM
Cc1ccc(CSCc2nc3ccccc3[nH]2)cc1	ELG1 repair inh inconclusive, MCF10A rerep 16µM, SW480 rereplic inconclusive
O=C(Cc1ccc(-n2c(=O)c3ccccc3n(Cc3ccc(F)cc3)c2=O)cc1)NCC1CCCO1 (centres undefined)	ELG1 repair inh 10µM
O=C(O)C1CCC(C(=O)O)SS1 (centres undefined)	none (no result: ELG1 repair inh)
CCc1cccc(NC(=O)c2oc3ccc4c(c3c2C)C(=O)CC(C)(C)O4)c1	none (no result: ELG1 repair inh, MCF10A rerep, SW480 rereplic)
O=C(COC(=O)C1=NN(c2ccccc2)C(=O)CC1)Nc1nc(-c2ccc(F)cc2)cs1	ELG1 repair inh inconclusive, SW480 rereplic inconclusive
CSC1=NC(C)(C)C=C(/C=C/c2c(Cl)cccc2Cl)N1	MCF10A rerep inconclusive
CCN(CC(=O)NCc1cccs1)C(=O)/C=C/c1cccc(Cl)c1Cl	none
O=C(CN1CCN(c2ccccn2)CC1)Nc1ccc([N+](=O)[O-])cc1C(=O)Nc1ccccc1F	ELG1 repair inh 12µM (no result: KB-3-1 cytotox, KB-V1 cytotox)
CCOC(=O)C1CCN(C(=O)/C=C/c2ccccc2)CC1	ELG1 repair inh inconclusive
CCOC(=O)/C(=N/Nc1ccccc1)N1CCCc2ccccc21	KB-V1 cytotox 16.4µM
COc1ccc(CCn2c(=O)c3ccccc3n(CC(=O)Nc3cccc(C)c3)c2=O)cc1OC	none (no result: ELG1 repair inh, MCF10A rerep, SW480 rereplic)
COc1ccccc1N1CCN(C(=O)c2oc3ccccc3c2C)CC1	MCF10A rerep inconclusive, SW480 rereplic 14.6µM
Nc1nc(SCC(=O)c2c(N)n(C3CC3)c(=O)[nH]c2=O)n[nH]1	none
Cc1cccc(N2CCN(C(=O)C3CCN(c4ncnc5c4nc4n5CCCCC4)CC3)CC2C)c1 (centres undefined)	KB-3-1 cytotox inconclusive, ELG1 repair inh 4.1µM, KB-V1 cytotox inconclusive, MCF10A rerep 15µM, SW480 rereplic inconclusive
CC(NC(=O)COC(=O)c1ccc2c(=O)n3c(nc2c1)CCCCC3)c1ccccc1 (centres undefined)	KB-V1 cytotox inconclusive
O=C(COc1ccc2ccccc2c1)Nc1ccc2c3c(cccc13)CC2	MCF10A rerep 21µM
Ic1ccc(/C=C2\C=Cc3ccccc32)cc1	none (no result: ELG1 repair inh, MCF10A rerep, SW480 rereplic)
CCOc1cccc(C(=O)Nc2ccc(N(CC)CC)cc2)c1	KB-3-1 cytotox inconclusive, MCF10A rerep 18.4µM, SW480 rereplic 18.4µM
N#CCC(=O)Nc1ccc(C(=O)NCCC(c2ccccc2)c2ccccc2)cc1	none
CC(=O)c1cccc(NC(=O)CN2CCc3cc4c(cc3C2C)OCCCO4)c1 (centres undefined)	ELG1 repair inh 11.6µM
COc1cc(C(=O)OCC(C)=O)ccc1OCc1c(C)noc1C	KB-3-1 cytotox 15µM, ELG1 repair inh inconclusive, KB-V1 cytotox inconclusive, MCF10A rerep 21µM, SW480 rereplic 16µM
CCCC(=O)Nc1ccc(-c2nc3cc(C)ccc3o2)cc1	ELG1 repair inh inconclusive
CC1=C(c2ccc(C)c(C)c2)S(=O)(=O)N(Cc2ccc(C(=O)Nc3cc(F)ccc3F)cc2)C1=O	none (no result: ELG1 repair inh, MCF10A rerep, SW480 rereplic)
COc1ccc(OC)c(-c2cc(C(=O)Nc3c(C)nn(Cc4ccc(C)cc4)c3C)no2)c1	none (no result: ELG1 repair inh, MCF10A rerep, SW480 rereplic)
O=C(c1cc([N+](=O)[O-])ccc1Cl)N1CCc2ccccc21	none

From PubChem BioAssay
